# Data: ChEMBL document CHEMBL3988442, “University of Dundee, Small-Polar-MMV Screening Library” (2021)
# For some of these results: Measured potencies and affinities stand elsewhere.
# Tests used:
# Parameters in all cases: scale not given: direction of the effect not stated beside the values
# [1] = molecular target: Protein translocase subunit SecA (Escherichia coli (strain K12)) (UniProt P10408); test: Assay to Identify E. coli SecA ATPase Inhibitors; assay type: functional; conditions: 30 µM
# Sequence of Protein translocase subunit SecA (Escherichia coli (strain K12)) (P10408 whole entry): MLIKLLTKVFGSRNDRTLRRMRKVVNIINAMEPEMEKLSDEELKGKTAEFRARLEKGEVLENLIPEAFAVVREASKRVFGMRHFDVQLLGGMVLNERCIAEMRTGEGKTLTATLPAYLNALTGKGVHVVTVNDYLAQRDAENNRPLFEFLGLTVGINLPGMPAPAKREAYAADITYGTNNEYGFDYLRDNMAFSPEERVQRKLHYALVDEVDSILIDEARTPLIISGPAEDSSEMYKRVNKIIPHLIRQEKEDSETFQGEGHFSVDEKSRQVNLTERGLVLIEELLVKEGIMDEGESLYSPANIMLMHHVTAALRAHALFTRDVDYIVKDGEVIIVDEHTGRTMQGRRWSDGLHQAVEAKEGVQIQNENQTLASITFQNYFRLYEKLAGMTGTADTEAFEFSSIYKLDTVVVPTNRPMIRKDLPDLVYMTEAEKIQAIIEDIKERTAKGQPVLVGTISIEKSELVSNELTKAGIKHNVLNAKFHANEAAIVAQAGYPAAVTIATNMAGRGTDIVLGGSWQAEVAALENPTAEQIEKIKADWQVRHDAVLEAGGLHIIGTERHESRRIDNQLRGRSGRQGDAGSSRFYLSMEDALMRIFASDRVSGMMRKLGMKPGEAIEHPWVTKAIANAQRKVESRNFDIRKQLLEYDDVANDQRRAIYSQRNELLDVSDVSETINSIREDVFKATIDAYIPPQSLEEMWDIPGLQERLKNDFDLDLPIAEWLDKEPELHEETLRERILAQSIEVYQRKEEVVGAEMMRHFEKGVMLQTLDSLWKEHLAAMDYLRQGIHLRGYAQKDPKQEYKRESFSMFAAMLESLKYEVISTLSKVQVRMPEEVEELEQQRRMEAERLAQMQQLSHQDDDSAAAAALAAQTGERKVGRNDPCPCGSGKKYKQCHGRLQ
# [2] = molecular target: T1, Ubiquitin-activating enzyme e1, putative (Leishmania donovani (strain BPK282A1)) (UniProt E9BSI1); test: Leishmania donovani Ubiquitin Activating Enzyme (LdE1); assay type: functional; conditions: 30 µM
# T1 sequence (whole entry): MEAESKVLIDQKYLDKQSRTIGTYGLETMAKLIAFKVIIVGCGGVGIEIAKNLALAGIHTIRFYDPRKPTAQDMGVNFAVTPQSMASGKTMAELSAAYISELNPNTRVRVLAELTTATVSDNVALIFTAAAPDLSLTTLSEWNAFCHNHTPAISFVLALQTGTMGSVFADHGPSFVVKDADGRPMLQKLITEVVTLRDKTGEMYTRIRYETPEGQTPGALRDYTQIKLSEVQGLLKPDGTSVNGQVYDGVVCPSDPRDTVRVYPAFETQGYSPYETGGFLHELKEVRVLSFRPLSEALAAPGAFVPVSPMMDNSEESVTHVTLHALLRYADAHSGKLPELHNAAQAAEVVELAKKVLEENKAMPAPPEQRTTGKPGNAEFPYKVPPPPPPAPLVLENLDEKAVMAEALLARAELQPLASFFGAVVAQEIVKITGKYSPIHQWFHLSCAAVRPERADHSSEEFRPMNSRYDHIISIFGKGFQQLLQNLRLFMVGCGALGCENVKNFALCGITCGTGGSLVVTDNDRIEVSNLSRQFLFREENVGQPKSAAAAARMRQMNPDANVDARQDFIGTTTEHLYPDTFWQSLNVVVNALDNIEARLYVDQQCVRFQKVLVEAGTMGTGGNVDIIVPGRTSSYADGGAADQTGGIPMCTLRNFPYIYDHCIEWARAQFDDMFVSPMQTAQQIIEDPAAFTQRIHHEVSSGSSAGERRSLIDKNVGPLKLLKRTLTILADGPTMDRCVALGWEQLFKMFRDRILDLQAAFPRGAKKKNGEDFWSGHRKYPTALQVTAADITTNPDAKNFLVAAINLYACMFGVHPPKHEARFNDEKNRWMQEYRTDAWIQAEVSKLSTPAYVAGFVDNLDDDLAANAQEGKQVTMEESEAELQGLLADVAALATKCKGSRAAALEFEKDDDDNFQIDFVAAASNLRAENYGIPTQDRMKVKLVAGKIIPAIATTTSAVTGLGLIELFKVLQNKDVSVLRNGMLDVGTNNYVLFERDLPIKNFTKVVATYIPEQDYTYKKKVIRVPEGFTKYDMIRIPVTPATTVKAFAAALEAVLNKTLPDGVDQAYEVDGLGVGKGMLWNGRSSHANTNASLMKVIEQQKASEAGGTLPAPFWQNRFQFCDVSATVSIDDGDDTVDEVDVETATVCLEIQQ
# [3] = molecular target: AMP-activated protein kinase, AMPK (Homo sapiens) (UniProt P54646+O43741+P54619+Q9UGJ0+Q9Y478+Q13131+Q9UGI9); test: AMP-dependent Kinase enzyme assay. An in vitro enzyme assay that detects ADP turnover that is directly proportional to AMPK activity. This uses naive AMPK that is activated during the assay with MK-8722; assay type: functional; conditions: 30 µM
# [4] = molecular target: Sialic acid-binding Ig-like lectin 9 (Homo sapiens) (UniProt Q9Y336); test: Hs-Siglec9 ALPHAscreen SOP 20170721; conditions: 10 µM
# Sequence of Sialic acid-binding Ig-like lectin 9 (Homo sapiens) (Q9Y336 whole entry): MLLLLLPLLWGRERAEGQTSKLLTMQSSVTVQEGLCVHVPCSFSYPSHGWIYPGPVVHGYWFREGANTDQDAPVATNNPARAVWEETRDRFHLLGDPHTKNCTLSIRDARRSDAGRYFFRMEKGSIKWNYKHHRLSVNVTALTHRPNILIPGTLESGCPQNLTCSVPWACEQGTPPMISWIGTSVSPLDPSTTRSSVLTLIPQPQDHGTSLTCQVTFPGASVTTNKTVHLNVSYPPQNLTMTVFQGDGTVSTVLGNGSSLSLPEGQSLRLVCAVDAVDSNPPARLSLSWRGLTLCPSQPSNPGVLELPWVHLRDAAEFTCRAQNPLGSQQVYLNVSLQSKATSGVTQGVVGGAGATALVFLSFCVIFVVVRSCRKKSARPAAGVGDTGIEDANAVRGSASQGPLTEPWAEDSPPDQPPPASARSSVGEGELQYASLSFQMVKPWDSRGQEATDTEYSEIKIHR
# Trypanosoma cruzi = test: Trypanosoma cruzi phosphomannomutase and mannose-1-phosphate guanylyltransferase assay; assay type: functional; conditions: 10 µM
# [5] = molecular target: T2, Arginase-2, mitochondrial (Homo sapiens) (UniProt P78540); test: in vitro enzyme assay to detect the production of urea directly proportional to the activity of Arginase II; assay type: functional; conditions: 33.3 µM; also: in the data most compounds retested in dose-response had high values
# T2 sequence (whole entry): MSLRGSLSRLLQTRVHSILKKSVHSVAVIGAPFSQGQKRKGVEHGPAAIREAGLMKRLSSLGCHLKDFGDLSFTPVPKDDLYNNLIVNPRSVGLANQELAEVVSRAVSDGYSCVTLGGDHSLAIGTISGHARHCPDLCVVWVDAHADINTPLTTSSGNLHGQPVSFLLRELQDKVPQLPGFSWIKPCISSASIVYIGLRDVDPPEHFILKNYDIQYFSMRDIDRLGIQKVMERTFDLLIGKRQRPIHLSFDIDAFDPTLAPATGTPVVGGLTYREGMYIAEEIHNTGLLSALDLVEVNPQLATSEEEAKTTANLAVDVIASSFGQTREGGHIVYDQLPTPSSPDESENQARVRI
# [6] = molecular target: T3, Proteasome subunit beta (Trypanosoma cruzi) (UniProt O96673); test: Trypanosoma cruzi proteasome chymotrypsin-like activity (TcProtChymo) assay.; also: in the data most compounds retested in dose-response had high values; assay type: functional; conditions: 9.37 µM
# T3 sequence (whole entry): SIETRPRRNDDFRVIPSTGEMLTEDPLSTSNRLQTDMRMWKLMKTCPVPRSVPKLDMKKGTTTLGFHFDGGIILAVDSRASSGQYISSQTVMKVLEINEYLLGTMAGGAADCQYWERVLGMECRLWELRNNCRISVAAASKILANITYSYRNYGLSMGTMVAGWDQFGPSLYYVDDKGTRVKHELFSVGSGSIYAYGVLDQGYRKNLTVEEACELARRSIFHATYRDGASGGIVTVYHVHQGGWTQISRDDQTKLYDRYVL
# Homo sapiens = species on record: Homo sapiens; test: To identify inhibition of the IFN signalling (Jak-Stat) pathway via expression of an eGFP reporter gene under the control of an IFN-stimulated response element (ISRE) containing MxA promoter.; assay type: functional; conditions: 30 µM
# [7] = molecular target: T4, Tyrosyl-tRNA synthetase, putative (Trypanosoma cruzi (strain CL Brener)) (UniProt Q4DSP6); test: Trypanosoma cruzi tyrosyl tRNA synthetase (TcYRS) _High Tyrosine SOP; assay type: functional; conditions: 30 µM; also: in the data most compounds retested in dose-response had high values
# T4 sequence (whole entry): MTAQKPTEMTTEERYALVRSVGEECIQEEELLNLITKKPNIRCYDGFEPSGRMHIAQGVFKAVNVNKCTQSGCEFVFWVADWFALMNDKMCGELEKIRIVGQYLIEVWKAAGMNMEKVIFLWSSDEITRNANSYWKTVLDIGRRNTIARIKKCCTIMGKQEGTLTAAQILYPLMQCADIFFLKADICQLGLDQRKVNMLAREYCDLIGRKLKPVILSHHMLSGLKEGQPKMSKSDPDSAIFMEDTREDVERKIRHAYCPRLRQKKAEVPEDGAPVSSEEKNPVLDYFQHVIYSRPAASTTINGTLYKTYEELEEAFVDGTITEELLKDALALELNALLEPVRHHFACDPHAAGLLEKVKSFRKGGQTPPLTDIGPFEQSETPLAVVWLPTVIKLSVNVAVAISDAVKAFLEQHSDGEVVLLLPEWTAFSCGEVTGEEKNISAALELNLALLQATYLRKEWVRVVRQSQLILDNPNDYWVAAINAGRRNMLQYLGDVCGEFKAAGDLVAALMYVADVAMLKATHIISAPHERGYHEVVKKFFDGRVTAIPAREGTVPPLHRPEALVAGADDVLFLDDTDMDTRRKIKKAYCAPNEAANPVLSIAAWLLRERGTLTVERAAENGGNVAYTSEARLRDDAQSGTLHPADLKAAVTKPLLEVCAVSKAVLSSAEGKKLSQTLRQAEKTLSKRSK
# [8] = molecular target: T4, Tyrosyl-tRNA synthetase, putative (Trypanosoma cruzi (strain CL Brener)); test: Trypanosoma cruzi tyrosyl tRNA synthetase (TcYRS) SOP; assay type: functional; conditions: 30 µM
# [9] = molecular target: Chromo domain-containing protein 1 (Saccharomyces cerevisiae (strain ATCC 204508 / S288c) (Baker's yeast)) (UniProt P32657); test: ScCHD-1 Enzyme Inhibition Assay; assay type: functional; conditions: 30 µM; also: in the data most compounds retested in dose-response had high values
# Sequence of Chromo domain-containing protein 1 (Saccharomyces cerevisiae (strain ATCC 204508 / S288c) (Baker's yeast)) (P32657 whole entry, the tested form may be a part): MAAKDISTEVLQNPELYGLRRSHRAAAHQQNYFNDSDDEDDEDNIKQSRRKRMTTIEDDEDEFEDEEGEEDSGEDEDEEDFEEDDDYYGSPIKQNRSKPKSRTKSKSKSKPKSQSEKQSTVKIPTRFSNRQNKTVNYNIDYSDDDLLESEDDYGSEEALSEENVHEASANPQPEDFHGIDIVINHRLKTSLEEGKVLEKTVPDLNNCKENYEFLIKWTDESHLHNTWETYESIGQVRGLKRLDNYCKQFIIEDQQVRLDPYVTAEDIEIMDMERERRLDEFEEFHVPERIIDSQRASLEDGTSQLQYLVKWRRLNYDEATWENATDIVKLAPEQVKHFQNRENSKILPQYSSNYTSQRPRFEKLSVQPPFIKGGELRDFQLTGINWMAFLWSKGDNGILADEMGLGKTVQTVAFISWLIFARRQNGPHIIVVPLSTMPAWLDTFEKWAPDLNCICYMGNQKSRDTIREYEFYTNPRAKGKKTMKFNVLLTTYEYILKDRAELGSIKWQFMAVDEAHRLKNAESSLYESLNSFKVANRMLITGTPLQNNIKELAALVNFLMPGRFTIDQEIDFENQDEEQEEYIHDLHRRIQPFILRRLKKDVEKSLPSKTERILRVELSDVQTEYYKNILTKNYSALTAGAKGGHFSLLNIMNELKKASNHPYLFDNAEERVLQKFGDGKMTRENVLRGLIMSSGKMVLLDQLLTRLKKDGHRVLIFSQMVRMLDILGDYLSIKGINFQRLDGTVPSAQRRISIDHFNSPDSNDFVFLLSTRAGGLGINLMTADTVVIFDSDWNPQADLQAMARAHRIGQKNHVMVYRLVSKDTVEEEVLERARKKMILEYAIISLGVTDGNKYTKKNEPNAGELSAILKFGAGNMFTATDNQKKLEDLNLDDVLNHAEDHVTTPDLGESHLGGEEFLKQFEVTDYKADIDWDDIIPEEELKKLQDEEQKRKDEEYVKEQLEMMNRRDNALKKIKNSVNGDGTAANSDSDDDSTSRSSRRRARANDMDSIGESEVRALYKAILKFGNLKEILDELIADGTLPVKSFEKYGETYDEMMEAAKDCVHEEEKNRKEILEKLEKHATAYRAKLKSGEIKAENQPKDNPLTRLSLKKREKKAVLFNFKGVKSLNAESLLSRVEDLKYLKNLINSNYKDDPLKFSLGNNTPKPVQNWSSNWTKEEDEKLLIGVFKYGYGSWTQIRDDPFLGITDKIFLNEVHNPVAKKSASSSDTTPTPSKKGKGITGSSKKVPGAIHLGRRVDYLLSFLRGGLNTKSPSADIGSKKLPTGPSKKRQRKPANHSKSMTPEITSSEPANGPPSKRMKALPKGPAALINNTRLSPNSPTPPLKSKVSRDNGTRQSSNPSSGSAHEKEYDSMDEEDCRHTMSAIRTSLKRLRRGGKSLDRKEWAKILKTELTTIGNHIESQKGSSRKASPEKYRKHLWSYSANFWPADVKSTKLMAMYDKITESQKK
Structure (SMILES),Percent Effect [1],Percent Effect [2],Percent Effect [3],Percent Effect [4],Percent Effect (Trypanosoma cruzi),Percent Effect [5],Percent Effect [6],Percent Effect (Homo sapiens),Percent Effect [7],Percent Effect [8],Percent Effect [9]
CCn1cc(CN2C[C@@H]3CCCN3C[C@@H]2CCSC)c(C)n1,-1.75%,5.33%,8.44%,4.09%,-4.53%,2.1%,8.37%,3.9%,3.19%,6.41%,0.13%
Cc1cccc(C(=O)NCc2ccc(N3CCCCC3)nc2)n1,-0.795%,13.9%,3.85%,4.23%,-2.97%,-1.5%,11.8%,24.3%,8.33%,15.2%,-1.41%
Cc1cnn(C2CN(Cc3nc(-c4ccco4)no3)C2)c1,-7.03%,13%,26.4%,11.1%,0.374%,-0.356%,5.41%,10.2%,10.7%,19.5%,-2.84%
Cc1nc(C2(O)CCCNCC2)sc1CCOc1ccc(Cl)cc1 (stereo not given),-4.62%,6.76%,17.1%,1.33%,-3.56%,-2.09%,6.4%,33.8%,4.3%,11.7%,-12.8%
CN(CCNC(=O)N1CCN(Cc2ccon2)CC1)C1CCCC1,-7%,2.67%,3.19%,-0.946%,1.85%,4.69%,-2.27%,4.26%,4.92%,8.64%,-1.28%
CC(=O)NCCc1cc(N2CCN(C(C)=O)CC2)nc(C2CC2)n1,2.03%,-6.76%,10.3%,-0.0242%,-3.75%,1.16%,9.36%,7.59%,2.15%,-1.3%,-3.42%
Cc1cccc(-n2c(C)cc(C(=O)N3CCn4c(C)nnc4C3)c2C)c1,-3.26%,10.5%,-12.3%,9.36%,2.15%,-3.6%,7.19%,3.33%,11.3%,16.1%,-0.518%
CCN(Cc1ccccc1)C(=O)CN1CCCC(Cn2cncn2)C1 (stereo not given),-8.07%,21.1%,-3.72%,18.3%,3.64%,2.16%,8.38%,-4.88%,-4.43%,23.5%,-6.71%
NS(=O)(=O)CCNC(=O)C1(c2ccc(Br)cc2)CC1,2.05%,7.79%,-1.42%,6.68%,4.23%,-13.8%,13%,-0.291%,2.15%,16.1%,-2.63%
Cc1cc2c(=O)n3c(nc2s1)CCN(Cc1ccncc1)CC3,2.21%,4.05%,13.8%,-10.1%,-4.94%,5.8%,4.21%,19.7%,3.23%,9.09%,-10.3%
CN(CCCc1cnn(C)c1)C(=O)C1CCOC1 (stereo not given),-4.14%,2.74%,3.21%,1.94%,-6.46%,-1.36%,13.1%,10.7%,3.23%,2.5%,-1.18%
Cc1cc(C)c(CNC(=O)N(C)CC2CCCCO2)c(=O)[nH]1 (stereo not given),-3.05%,7.89%,2.98%,-2.11%,-8.84%,3.06%,14.2%,30.1%,4.41%,9.76%,-2.04%
Cc1cc(C)n(CC(=O)N(C)Cc2csc(-c3cccs3)n2)c(=O)n1,0.251%,0%,-4.15%,2.64%,1.66%,7.29%,19.5%,17.8%,6.01%,18.5%,-6.32%
Nc1nc(C2CCN(C(=O)c3cncs3)CC2)cs1,-7.01%,12.2%,9.81%,5.35%,1.38%,0.232%,3.59%,-3.51%,3.23%,11.7%,-8.22%
CC(C)c1cccc(CSc2nnc(CN3CCCC3=O)o2)n1,2.49%,-2.67%,-1.77%,-1.76%,-0.0974%,5.21%,-0.174%,-2.67%,1.64%,1.24%,0.138%
CCCn1nccc1C(=O)N1CCCN(CCCc2ccccc2)CC1,-5.36%,11%,-4.71%,8.5%,7.14%,-4.79%,16.2%,4.05%,7.29%,8.64%,-1.42%
CCc1noc(C(C)N2CCN(c3ccc(C#N)cc3F)CC2)n1 (stereo not given),-1.97%,5.26%,2.6%,-3.73%,7.89%,-8.28%,21.2%,-24.1%,6.38%,13%,-4.69%
COc1ccc(NC(=O)CCc2c(C)nc3cc(O)nn3c2C)cn1,-3.54%,0%,-317%,9.4%,6.18%,0.356%,8.62%,25.5%,7.77%,21.9%,-8.7%
CN(CCCOc1ccccc1)C(=O)CN1CCc2cncnc2C1,-1.71%,26.3%,-41.1%,4.54%,9.24%,-0.719%,10.6%,-5.43%,30.1%,38.3%,-11.5%
COCCN(Cc1ccc(F)cc1Cl)C(=O)c1cccc[n+]1[O-],-4.42%,-1.39%,3.97%,-0.933%,-1.65%,6.18%,12.3%,-7.04%,1.05%,7.69%,-2.92%
